The list is not random: actives were taken first. Their share in the collection is about 7.5%.
NPC1 prom act: activators of NPC1 promoter | Potency, µM (titrated, usually from 9.22 µM), inactives show at the top dose activation, hits mostly activators | Huh7 NPC1 promoter luciferase reporter, 24 h | actives 2.4% (n = 320,000); note: % of control where 0% means no effect; nearly all actives have a fitted effect of over 60% in size
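NPC1 promoter–luciferase Huh7 cells; 24 h compound; luminescence.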
SMN2 splice enh: enhancers of SMN2 splice variant expression; HEK293 SMN2-luciferase splicing reporter, luminescence, 30-36 h; Potency, µM (top dose mostly 46.1 µM), for the others: at the top dose activity change, positive = activation, usual class: activators; actives 2.8% (n = 210,000); AID 1458; note: % of control where 0% means no effect; nearly all actives have a fitted effect of over 55% in size
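HEK293 cells carry an SMN2 minigene-luciferase reporter in which exon 7 inclusion puts luciferase in frame. Cells were seeded at 2000 cells/well, attached for 10-12 hours, then exposed to compounds for 30-36 hours at 37C before ONE-Glo luminescence.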
ELG1 genotoxic: genotoxicity induction in ELG1-luciferase HEK293T cells; Potency, µM (doses to about 46 µM), without a hit: at the top dose activity change, positive = activation, hits mostly activators; actives 1.3% (n = 330,000); HEK293T ELG1-luciferase reporter, luminescence, 16 h; note: % of control where 0% means no effect; nearly all actives have a fitted effect of over 60% in size
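Step 1: seed 2,000 HEK293T ELG1-luciferase cells per well. Step 2: add compound or DMSO, incubate 16 hr at 37 °C. Step 3: ONE-Glo, 30 min at room temperature, read luminescence.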
FLuc modulator: firefly luciferase modulation, counter-screen for miR-21 project | P08659 | AID 588342 | Potency, µM (series often up to 57.5 µM), for the others: at the highest dose activity change, negative = inhibition, most hits filed as inhibitors | purified FLuc, Km substrates, luminescence inhibition | actives 6.9% (n = 360,000);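 note: plate controls were vehicle for no effect and reference inhibitor for full effect; nearly all actives have a fitted effect of over 55% in size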
Target sequence (P08659 whole entry, looked up): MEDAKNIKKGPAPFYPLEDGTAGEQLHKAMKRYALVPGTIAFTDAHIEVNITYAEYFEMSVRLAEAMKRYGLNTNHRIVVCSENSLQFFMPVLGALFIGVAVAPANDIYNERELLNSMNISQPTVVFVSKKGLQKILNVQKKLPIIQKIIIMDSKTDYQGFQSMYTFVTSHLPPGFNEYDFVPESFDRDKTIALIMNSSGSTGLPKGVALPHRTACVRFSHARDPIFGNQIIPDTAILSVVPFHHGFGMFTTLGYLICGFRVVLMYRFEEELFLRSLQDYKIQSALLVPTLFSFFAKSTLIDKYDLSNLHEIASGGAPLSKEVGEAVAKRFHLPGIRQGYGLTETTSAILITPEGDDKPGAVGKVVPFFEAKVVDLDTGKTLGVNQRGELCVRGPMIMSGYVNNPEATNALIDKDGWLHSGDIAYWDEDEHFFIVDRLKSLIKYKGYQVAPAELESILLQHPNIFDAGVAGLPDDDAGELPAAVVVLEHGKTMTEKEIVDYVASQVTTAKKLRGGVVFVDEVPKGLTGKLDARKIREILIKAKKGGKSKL
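Purified P. pyralis luciferase, 10 nM final, with Km-level 10 uM D-luciferin and 10 uM ATP in 50 mM Tris acetate pH 7.5, 10 mM Mg acetate, 0.01% Tween-20, 0.05% BSA; 6-point qHTS titration about 60 µM downward; luminescence read.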
Rab9 prom act: activators of Rab9 promoter. actives 2.8% (n = 320,000). Potency, µM (highest dose often 9.22 µM), without a hit: top-dose activation, negative = inhibition, usual class: activators. Huh7 Rab9 promoter-luciferase reporter, luminescence, 24 h; note: % of control where 0% means no effect; nearly all actives have a fitted effect of over 60% in size
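Luciferase signal after 10 min detection reagent at ambient indicates Rab9 promoter upregulation; stably transfected Huh7 cells were treated 24 h with compound in DMSO at 37 °C, 5% CO2.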
Active calls of the source: *; ? = inconclusive; . = not tested or not shown; [ ] = another dose, or the depositor's remark. Calls come from the whole dose curve; as a rule, active = well fitted curve in the direction sought with a large enough effect; inconclusive = small, poorly fitted or top-dose-only effect, or another doubt; inactive = no such curve, though single readings can be large; an effect the other way counts as inactive or inconclusive. Potency is the fitted concentration of half-maximal effect.

SMILES | NPC1 prom act | SMN2 splice enh | ELG1 genotoxic | FLuc modulator | Rab9 prom act
CC(C)C(=O)Nc1cccc(C(=O)OCC(=O)c2ccc(Cl)cc2Cl)c1 | 0.9% | -6.9% | -0.4% | 1.2µM* | 1.8%
Cc1[nH]c2ccccc2c1C(=O)C(=O)Nc1ccc2c(c1)OCO2 | ? | . | 17.1% | 16.9µM* | ?
COc1ccc(C2CC(=O)N(CC(=O)Nc3ccc(C(F)(F)F)cc3)c3ccccc3S2)cc1 (stereo not drawn) | . | -13.2% | . | 10.7µM* | .
O=C(O)C1CC(=O)N(c2ccc(OCc3ccccc3Cl)cc2)C1 (stereo not drawn) | 3.3% | 6.2% | 1.9% | ? | 1.6%
O=c1[nH]c(N/N=C/c2ccccc2)nc2ccccc12 | 3.16µM* | 14.1µM* | 2.31µM* | 6.01µM* | 2.24µM*
c1ccc(-c2noc(CC3CCCCC3)n2)cc1 | 18.1% | 16.3% | ? | 9.53µM* | ?
Cc1cccc(C)c1NS(=O)(=O)c1c(C(=O)N2CCCCC2)c(C)n(C)c1C | 0.5% | . | -0.1% | 0.9% | -1.4%
CCS(=O)(=O)NCc1cn2c(C)csc2n1 | 5.3% | 2.4% | 3.2% | -1.2% | -3.8%
Cc1ccc(-c2cc(C(=O)N3CCN(c4ccccc4)CC3)c3ccccc3n2)cc1C | . | . | . | 2.39µM* | .
CCN1C(=O)c2cccc3c(NC(=O)c4ccc(S(=O)(=O)N5CCOCC5)cc4)ccc1c23 | -3.6% | ? | ? | -0.3% | -2.7%
CCCCNc1nc2c(-c3cccc(Br)c3)nnn2c2ccccc12 | . | 0.0% | . | 0.6% | .
O=C(O)c1cccc(N/N=C/c2ccc(F)c(F)c2)c1 | 0.282µM* | 1.12µM* | ? | 0.338µM* | 0.282µM*
NS(=O)(=O)c1cccc(C(=O)OCC(=O)NC2CCCc3ccccc32)c1 (stereo not drawn) | . | . | 1.4% | . | .
CN(C)S(=O)(=O)c1ccc(C(=O)Nc2ccccc2C(=O)O)cc1 | 1.3% | 1.9% | -0.7% | 12µM* | 3.2%
O=C(NC(=S)NCC1CCCO1)c1ccccc1Br (stereo not drawn) | -4.2% | 2.5% | 5.5% | 0.8% | -2.6%
Cc1ccc(NCc2nc3ccccc3n2CCOc2ccccc2)cc1 | 4.47µM* | 12.3%[1.84 µM] | ? | 8.49µM* | 2.51µM*
COc1cccc(C(=O)COc2ccc(NC(=O)c3cccs3)cc2)c1 | 3.5% | . | -18.9% | 8.49µM* | -1.2%
Cc1nc2cc(-c3cccc(F)c3)nn2c(C)c1CCC(=O)N1CCN(c2ccccn2)CC1 | 1.3% | . | -3.6% | -8.7% | -3.1%
NS(=O)(=O)c1ccc(CNC(=O)c2scc3c2CCCC3)cc1 | -3.5% | -25.5% | -5.5% | -8.2% | -3.7%
FC(F)(F)c1cccc(OCC2CNC(=S)O2)c1 (stereo not drawn) | -1.7% | . | -4.7% | 3.6% | -3.1%
NC(=O)Nc1ccc(C(=O)OCC(=O)Nc2ccc([N+](=O)[O-])cc2C(F)(F)F)cc1 | 4.6% | 11.3% | 0.3% | -7.6% | 4.0%
C/C(=N\Nc1ccccc1)c1cccc(N)c1 | 21.9% | . | ? | 21.3µM* | ?
COc1ccc(-c2nc(Cn3c(SCc4ccccc4F)nc4cccnc43)c(C)o2)cc1 | . | . | . | 13.5µM* | .
CCOc1c(OC)ccc2c3c(c(=O)oc12)CCCC3 | 0.9% | -28.0% | 7.9% | ? | -1.2%
CCOC(=O)c1ccc(NC(=O)CN2C(=O)CSC(C)C2=O)cc1 (stereo not drawn) | -4.1% | -18.2% | 1.3% | 16.9µM* | -3.9%
SMILES | NPC1 prom act | SMN2 splice enh | ELG1 genotoxic | FLuc modulator | Rab9 prom act
O=C(NCCc1ccccc1)C1CCC(CNS(=O)(=O)c2cccs2)CC1 (stereo not drawn) | -6.6% | 6.6% | -5.2% | -1.4% | 0.5%
O=C(NC(=O)c1ccccc1O)c1ccc(C(F)(F)F)cc1 | ? | . | 5.2% | 3.01µM* | ?
COc1ccc(OC)c(NC(=O)COC(=O)CCc2ccc(S(=O)(=O)N3CCOCC3)cc2)c1 | . | . | 3.4% | . | .
Cc1[nH]c2ccccc2c1-c1nc2ccccc2[nH]1 | 23.6% | 16.0% | ? | 26.9µM* | 13.3%
Cc1ccc(C2=NN(S(C)(=O)=O)C(c3ccc4c(c3)OCO4)C2)cc1 (stereo not drawn) | 3.55µM* | 17.8µM* | 5.17µM* | 1.69µM* | 2.51µM*
O=C(O)c1ccc(-c2ccc(/C=c3/sc4nc5ccccc5n4c3=O)o2)cc1Cl | 4.9% | . | -0.1% | 19µM* | 12.2%
CCC1CCCCN1C(=O)CSc1nc2ncccc2[nH]1 (stereo not drawn) | 0.4% | . | -0.3% | -1.6% | -1.5%
Cc1ccnc(NC(=O)COc2ccc(Cl)cc2)n1 | 18.8% | . | ? | 23.9µM* | 21.1%
Cc1ccc(COc2ccc3oc(-c4ccccc4)c(C(=O)O)c3c2)cc1 | . | 11.0% | . | 10.7µM* | .
CCC(=O)Nc1ccc2oc(-c3ccccc3Br)nc2c1 | 1.78µM* | 10µM* | ? | 3.01µM* | 2µM*
CCOC(=O)c1cc(S(=O)(=O)N(C)Cc2ccccc2)cn1C | -3.4% | . | -3.0% | -2.5% | -5.7%
COc1cc(O)sc1C=Nc1ccc(Cl)cc1 | -1.4% | 22.4% | 19.6% | -18.1% | 22.9%
Cc1ccccc1/C=N/NC(=O)c1sccc1C | ? | 10µM* | 18.4µM* | 1.51µM* | 2.24µM*
Cc1ccc(-c2nc3ccccc3[nH]2)s1 | 1.58µM* | 7.08µM* | ? | 3.01µM* | 0.631µM*
COc1ccccc1Nc1nc(-c2ccccc2)c(CC(=O)O)s1 | . | 11.7% | . | 16.9µM* | .
Cc1ccc(CNC(=O)c2cc(S(=O)(=O)N3CCCCC3)ccc2N2CCOCC2)cc1 | 0.7% | . | -6.3% | -1.7% | -13.1%
O=C(O)c1cc(-c2ccc(O)cc2)nc2ccccc12 | 0.4% | -5.4% | 3.0% | ? | -2.2%
Cc1ccccc1OCc1ccc(-c2nc(C#N)c(N3CCN(c4ccccc4)CC3)o2)o1 | . | . | . | -6.1% | .
Cc1nc(NCCc2ccccc2)sc1C(=O)O | ? | . | 13.4% | 16.9µM* | 29.1%
Cc1ccc(CNC(=O)CSCc2nc(-c3ccc(Cl)cc3)oc2C)cc1 | . | -9.3% | . | -19.3% | .
COc1ccc(NC(=O)c2ncn[nH]2)cc1 | 13.9% | 10.5% | 8.5% | 15.1µM* | 21.9%
Nc1nnc(-c2cccc(F)c2)s1 | 2.5% | . | 7.0% | -19.3% | -3.5%
CC(C)CC(=O)Nc1cccc(-c2cn3ccsc3n2)c1 | ? | 17.8µM* | ? | 12µM* | ?
COc1ccc2c(CNCc3cccs3)c(C(=O)O)n(Cc3cccc(F)c3)c2c1 | . | . | . | -15.5% | .
CCOC(=O)[C@@H]1[C@H]2COc3cc(OC)ccc3[C@@H]2N2C(=O)N(c3ccccc3)C(=O)[C@]12C | . | . | 0.2% | . | .
SMILES | NPC1 prom act | SMN2 splice enh | ELG1 genotoxic | FLuc modulator | Rab9 prom act
O=C(Nc1cccc(C(=O)O)c1)/C(=C\c1ccc2c(c1)OCO2)NC(=O)c1ccc(Br)cc1 | 3.3% | -10.0% | 0.0% | ? | 13.0%
Cc1cc(NC(=O)c2nn3cccnc3c2Cl)no1 | 1.78µM* | 10µM* | ? | 10.7µM* | 1.41µM*
COc1ccc(-c2cn3c(n2)CCC3)cc1 | 2.51µM* | 12.6µM* | ? | 13.5µM* | 1.58µM*
CC1=C(C(=O)NCc2cccc(Br)c2)C2(CCCCC2)OC1=O | . | . | . | -7.4% | .
Cc1cc2oc(C(=O)Nc3c(C)n(C)n(-c4ccccc4)c3=O)cc(=O)c2cc1C | . | 25.3% | . | 2.4% | .
COc1ccccc1Nc1cc(C(=O)NC2CCCC2)c2ccccc2n1 | 1.3% | -5.6% | 1.3% | 12µM* | 0.3%
Cc1nc2sc(-c3ccccc3)cc2c(=O)n1/N=C/N(C)C | 2.51µM* | 11.2µM* | ? | 19µM* | 2.82µM*

Screening results as filed in PubChem BioAssay.
